High-throughput results deposited in PubChem by National Center for Advancing Translational Sciences (NCATS).
A selection: hits, their analogues and other compounds. The true share with any hit is near 19%.
TDP1 cell CPT: growth inhibition of DT40 Tdp1-/-;hTDP1 cells with camptothecin (screen for TDP1 inhibitors) | chicken DT40 Tdp1-/-;hTDP1 cells + 20 nM CPT, ATP luminescence, 48 h | Potency, µM (series often up to 46.2 µM), for the others: top-dose activity change, negative = growth inhibition, hits mostly inhibitors | actives 12% (n = 420,000); note: potency is the fitted concentration of half-maximal effect; nearly all actives have a fitted effect of over 55% in size
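Chicken DT40 Tdp1-/- cells stably complemented with human TDP1 were seeded at 400 cells/well in medium containing 20 nM camptothecin, exposed to pin-transferred compounds, and grown at 37 °C for at least 48 hr. Viability was read as ATP luminescence.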
IL1B secr inh: blocks inflammasome-driven IL-1 beta release; THP-1 LPS/ATP IL-1B secretion, AlphaLISA, 16 h; active compounds read low; AID 743279; actives 4.7% (n = 360,000); activity change, % at 57.5 µM; in the data active = activity change below about -50%; inconclusive = mostly about -30% to -49%
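THP-1 cells pretreated 1 hr with compounds (up to 57.5 uM final), then stimulated with LPS (250 ng/mL final) plus ATP (1.25 mM final); secreted IL-1B measured by AlphaLISA after 16 hr, decreased signal indicating inhibition.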
uPA surface inh: inhibitors of cell surface uPA generation. cell surface uPA generation assay, qHTS. Potency, µM (top dose mostly 38.3 µM), without a hit: top-dose activity change, negative = inhibition, actives largely listed as inhibitors. actives 0.31% (n = 330,000). AID 540303; active = well fitted inhibition curve with a large enough effect; inconclusive = small, poorly fitted or top-dose-only effect; inactive = no such curve, though single readings can be large or run the other way; tested in mouse RAW 264.7 cells; note: potency is the fitted concentration of half-maximal effect; nearly all actives have a fitted effect of over 55% in size
DT40 TDP1 no CPT: qHTS for Inhibitors of human tyrosyl-DNA phosphodiesterase 1 (TDP1): qHTS in cells in absence of CPT. DT40 Tdp1-/- hTDP1 cells, no CPT, ATP luminescence, 48 h. Potency, µM (titrated, usually from 46.2 µM), for inactives: at the top dose activity change, negative = growth inhibition, hits mostly inhibitors. actives 15% (n = 420,000); note: potency is the fitted concentration of half-maximal effect; nearly all actives have a fitted effect of over 55% in size
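Readout: luminescence from CellTiter-Glo after 30 min in the dark at RT. Cells: DT40 Tdp1-/- with stable hTDP1, 400/well. Exposure: compounds alone, ≥48 hr, 37 °C.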
HT1080 IDH1KD tx: HT-1080 IDH1 knockdown cell toxicity (counter line). HT-1080 IDH1 knockdown viability, ATP luminescence, 48 h. actives 2% (n = 360,000). Potency, µM (top dose mostly 46.1 µM), inactives show at the highest dose activity, negative = toxicity, hits mostly cytotoxic. AID 686971;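 note: potency is the fitted concentration of half-maximal effect; 0% = DMSO wells and -100% = cell-free medium wells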
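CellTiter-Glo luminescence after 48 h compound exposure at 37 degrees C of IDH1-knockdown HT-1080 cells in 5% FBS RPMI. %Activity scaled between DMSO wells and cell-free media wells, with curves fitted and assigned curve classes.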
HT1080-NT tox: kills 2HG-producing HT-1080-NT fibrosarcoma cells; HT-1080-NT fibrosarcoma viability, CellTiter-Glo ATP luminescence, 48 h; Potency, µM (titrated, usually from 46.1 µM), for inactives: at the top dose activity, negative = less viability, usual class: cytotoxic; actives 1.6% (n = 360,000);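 note: NT is the 2HG producing partner of a matched IDH1 knockdown line; potency is the fitted concentration of half-maximal effect; 0% = DMSO-treated cells and -100% = media-only wells without cells; nearly all actives have a fitted effect of over 55% in size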
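HT-1080-NT fibrosarcoma cells (2HG-overproducing), 750 cells/well in RPMI with 5% FBS, dosed after 2 h and incubated 48 h at 37C. CellTiter-Glo luminescence normalized to DMSO and no-cell wells; concentration-response curves fitted and classed.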
* marks the source's active call; other numbers are inactive results; u = inconclusive; x = no result given. Unless noted, calls come from the whole dose curve; as a rule, active = well fitted curve in the direction sought with a large enough effect; inconclusive = small, poorly fitted or top-dose-only effect, or another doubt; inactive = no such curve, though single readings can be large; an effect the other way counts as inactive or inconclusive. Unless noted, % is set by controls: 0 for no effect and ±100 for the full control effect.

SMILES | TDP1 cell CPT | IL1B secr inh | uPA surface inh | DT40 TDP1 no CPT | HT1080 IDH1KD tx | HT1080-NT tox
CC(C)(C)Cc1c(-c2ccc(Cl)cc2)nc2ccc(Br)cn12 | u | 38.9 | x | u | -21.7% | u
O=C(CSc1nnnn1-c1ccc(F)cc1)Nc1ccc(N2CCOCC2)c(Cl)c1 | 14.6µM* | u | x | u | 0.4% | 0.4%
CCNc1ncc2nc(-c3cc(F)cc(F)c3)c(=O)n(CCC#N)c2n1 | -9.3% | x | x | 2.0% | x | x
COc1cccc(-c2nc(NC3CCNCC3)c3ccccc3n2)c1 | u | x | x | 20.6µM* | x | x
O=C(NNC1=Nc2ccccc2SC1)c1ccc(Cl)cc1 | 6.51µM* | 56.9 | -1.3% | 11.6µM* | u | u
CCOc1ccc(N(CC(=O)N2CCN(c3ccccc3F)CC2)S(=O)(=O)c2c(C)noc2C)cc1 | -2.2% | 1.6 | 3.1% | 5.1% | -0.6% | -8.0%
CCC(CC)C(=O)c1c[nH]c(C(=O)NCc2ccccn2)c1 | 6.5% | -59.4* | 2.1% | -15.8% | 0.6% | -1.4%
COc1ccc(NS(=O)(=O)c2ccc(NC(=S)NC(=O)/C=C/c3ccccc3)cc2)nn1 | 11.6µM* | -61.5* | -2.8% | 16.4µM* | -0.2% | 4.3%
Cc1cccc(NC(=O)c2cccc(S(=O)(=O)N(C)C3CCCCC3)c2)n1 | u | -26.0 | x | u | 2.5% | 1.6%
CC(C)CN1C(=O)CSCC1(C)C(=O)Nc1ccc2c(c1)OCCO2 (stereo not given) | -24.4% | -15.9 | x | -19.5% | 17.4% | 1.7%
O=[N+]([O-])c1ccc(COc2cccc(CN3CCCCC3)c2)cc1 | u | -3.9 | -16.6% | 16.4µM* | 2.3% | -0.9%
Cc1ccc(SCC(=O)NC(=O)Nc2ccc3c(c2)OCCO3)cc1C | -21.2% | 10.1 | 0.1% | -1.7% | -5.4% | -5.0%
CCOc1ccc(C(=O)N/N=C(/C)C2C(=O)c3ccccc3C2=O)cc1 | 0.581µM* | 32.2 | -2.1% | 0.651µM* | -11.5% | -12.1%
Nc1cccc2c1C(=O)N(CC(=O)NC13CC4CC(CC(C4)C1)C3)C2=O | -7.8% | 26.5 | 3.1% | -2.4% | -2.0% | -2.5%
COc1cc2c(=O)c(C(=O)c3ccc(C)c(C)c3)cn(Cc3ccccc3F)c2cc1OC | 18.4µM* | x | x | 16.4µM* | x | x
O=C(Cc1csc(NC(=O)c2ccccc2)n1)NO | u | -57.6* | -14.3% | -12.5% | u | u
COc1ccc(NC(=O)C2=CC(c3ccco3)=NS(=O)(=O)N2C)cc1OC | 7.9% | 1.2 | -12.3% | -10.4% | 9.3% | 15.1%
CCc1ccccc1-n1c(N)c(C(=O)OC)c2nc3ccccc3nc21 | -18.6% | x | x | u | x | x
Cc1cc2ccccc2n1CCNC(=O)C1CC1 | 14.6µM* | -22.0 | -23.9% | -21.4% | -1.3% | 20.8%
Cc1noc(C)c1-c1nccc(NCc2cccnc2)n1 | 6.3% | x | x | -1.2% | x | x
CCN(C(=O)COC(=O)c1cccc(S(=O)(=O)NCc2ccccc2)c1)c1ccccc1 | u | -4.9 | -1.4% | u | 9.4% | 6.9%
COC(=O)CNC(=O)c1c(-c2c(Cl)cccc2Cl)noc1C | -2.5% | 10.5 | x | -5.8% | -1.1% | 12.6%
CCCOc1ccc(CN(C(=O)c2nc(SC(C)C)ncc2Cl)C2CCS(=O)(=O)C2)cc1 (stereo not given) | u | x | x | 14.6µM* | x | x
COc1ccc(OCCN2CCC(C(=O)NC(c3ccsc3)c3ccccc3C)CC2)cc1 (stereo not given) | u | -66.5* | x | u | u | u
O=C(CSc1nnnn1-c1ccccc1Cl)Nc1ccc2c(c1)OCCO2 | 16.4µM* | 0.5 | 8.1% | 20.6µM* | 0.2% | 0.4%
SMILES | TDP1 cell CPT | IL1B secr inh | uPA surface inh | DT40 TDP1 no CPT | HT1080 IDH1KD tx | HT1080-NT tox
COC(=O)C1CCN(c2ccc([N+](=O)[O-])cc2)CC1 | 0.0% | 15.4 | -0.1% | 3.4% | 3.1% | 0.6%
Cc1ccc(NC(=S)NCC23C=CC(O2)C2C(=O)N(c4ccc(C)cc4)C(=O)C23)cc1 (stereo not given) | 18.4µM* | 4.6 | -4.9% | u | 6.6% | 0.0%
Cc1ccc2occ(/C=C/C(=O)c3ccccc3O)c(=O)c2c1 | 18.4µM* | -1.3 | -5.2% | u | 6.8% | 6.6%
Cc1ccc(NC(=O)CSc2ccc(Br)cc2)cc1S(=O)(=O)N1CCOCC1 | 18.4µM* | u | 3.2% | 25.9µM* | -4.0% | -29.0%
CN(C)c1ncc2nc(CCc3ccccc3)c(=O)n(CCc3ccccc3)c2n1 | -5.4% | x | x | 6.4% | x | x
CCOc1ncccc1C(=O)NNC(=O)c1cccc(S(=O)(=O)Nc2ccc(OC)cc2)c1 | u | 12.4 | -6.9% | -29.5% | -9.2% | -3.9%
CCc1nnc(SCC(=O)Nc2ccc(Cl)cc2F)c2cc3occc3n12 | 23.1µM* | x | x | 14.6µM* | x | x
COC(=O)[C@]1(Cc2ccccc2)N[C@H](c2ccc(-c3cc(C(C)=O)cs3)cc2)[C@@H]2C(=O)N(C)C(=O)[C@@H]21 | 16.4µM* | 3.4 | -1.9% | 23.1µM* | 6.0% | 1.8%
CC(C)NC(=O)C1(C#N)C=C1c1ccccc1 (stereo not given) | u | -83.8* | x | 16.4µM* | u | 16.4µM*
CCCCC(=O)NC(=S)Nc1c(C)cc(Br)cc1C | 20.6µM* | 31.1 | 3.4% | 18.4µM* | 1.4% | 0.9%
COc1cccc(-c2nn(-c3ccccc3)cc2CN(C)C(C)c2ccon2)c1 (stereo not given) | u | 30.3 | 0.3% | u | -4.5% | -1.8%
Cc1ccc(NC(=O)CCC(=O)N2Cc3ccccc3Oc3ncccc32)cc1F | -11.7% | x | x | u | x | x
C[C@@H]1C=CC(=O)O[C@@H]1c1ccc(Cl)cc1 | 7.31µM* | -108.0* | u | 7.31µM* | u | u
CC1(c2nnc(-c3cccc(Cl)c3)o2)CC(c2ccccc2F)=NO1 (stereo not given) | u | -12.1 | -1.8% | -26.5% | -0.7% | 13.2%
